In PubChem BioAssay AID1159580 (chemical genetic matrix, 2015):
The campaign covered roughly 5,500 compounds. About 2,000 (36%) were called active. Inconclusive results (about 18%) are left out. Cut-off read from the data, not from the text of the source: active = normalized growth mostly below about 0.91 (no sharp cut-off); inconclusive = no clear call, values can overlap the other calls; inactive = mostly above about 0.92. The list shows a part of the results.

Test: chemical genetic growth profiling, strain panel (AID 1159580);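 note: tested at 20 µM; growth read once vehicle control cultures reached saturation at 30 °C; 1 = growth at the plate median or of vehicle wells; lower values mean less growth of the strain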
Conditions: S. cerevisiae deletion strains, growth OD
[1] = locus YAL013W, strain DEP1, stronger effect = lower value
[2] = locus YAL040C, strain CLN3, stronger effect = lower value
[3] = locus YCL061C, strain MRC1 (second series), stronger effect = lower value
[4] = locus YDR363W, strain ESC2, stronger effect = lower value
[5] = locus YER002W, strain NOP16, stronger effect = lower value
[6] = locus YMR263W, strain SAP30, stronger effect = lower value
[7] = locus YMR307W, strain GAS1, stronger effect = lower value
[8] = locus YNL153C, strain GIM3, stronger effect = lower value
[9] = locus YNL175C, strain NOP13, stronger effect = lower value
[10] = locus YNL197C, strain WHI3, stronger effect = lower value
[11] = locus YNL224C, strain SQS1, stronger effect = lower value
[12] = locus YNL322C, strain KRE1, stronger effect = lower value
[13] = locus YOR083W, strain WHI5 (second series), stronger effect = lower value
[14] = locus YPL055C, strain LGE1, stronger effect = lower value
[15] = locus YPL241C, strain CIN2, stronger effect = lower value
[16] = locus YDR150W, strain NUM1, stronger effect = lower value
[17] = locus YGR078C, strain PAC10, stronger effect = lower value

Measured: normalized growth

NCC1(CC(=O)O)CCCCC1
inactive: [1] 1 | [2] 0.991 | [3] 1.01 | [4] 0.995 | [5] 1.01 | [6] 0.999 | [7] 0.99 | [8] 1.02 | [9] 1.01 | [10] 1.01 | [11] 1.02 | [12] 0.998 | [13] 0.977 | [14] 0.999

C[N+]1(C)C2CCC1CC(OC(=O)c1c[nH]c3ccccc13)C2 (stereo not drawn)
inactive: [1] 1.02 | [2] 1.06 | [3] 0.996 | [4] 1 | [5] 0.974 | [6] 0.997 | [7] 1.01 | [9] 0.973 | [10] 1.01 | [11] 1.02 | [12] 1 | [13] 0.978 | [14] 1 | [15] 1

CN(C)CCCCSC(=N)N
inactive: [1] 1.04 | [2] 0.998 | [3] 1.02 | [16] 1.01 | [4] 1.02 | [5] 0.985 | locus YJR075W, strain HOC1, stronger effect = lower value 1.04 | [7] 1.01 | locus YNL128W, strain TEP1, stronger effect = lower value 0.999 | [9] 0.995 | [10] 0.992 | [11] 1 | [13] 1.01

CCSC(=N)N
inactive: locus YAL021C, strain ccr4, stronger effect = lower value 1.03 | locus YAL026C, strain drs2, stronger effect = lower value 1.01 | locus YAL030W, strain snc1, stronger effect = lower value 1.01 | locus YBL061C, strain skt5, stronger effect = lower value 1.02 | locus YBR009C, strain hhf1, stronger effect = lower value 1.01 | locus YBR023C, strain chs3, stronger effect = lower value 1.02 | locus YBR171W, strain sec66, stronger effect = lower value 1.02 | locus YBR231C, strain swc5, stronger effect = lower value 1.01 | locus YBR279W, strain paf1, stronger effect = lower value 1.01 | locus YCL011C, strain gbp2, stronger effect = lower value 1.02 | locus YCL016C, strain dcc1, stronger effect = lower value 1.01 | [3] 1 | locus YCL061C, strain MRC1, stronger effect = lower value 1.01 | locus YCL069W, strain vba3, stronger effect = lower value 1.01 | locus YCR088W, strain abp1, stronger effect = lower value 1.02 | locus YDL005C, strain med2, stronger effect = lower value 1.03 | locus YDL040C, strain nat1, stronger effect = lower value 1.02 | locus YDR001C, strain nth1, stronger effect = lower value 1.01 | locus YDR069C, strain doa4, stronger effect = lower value 1.01 | locus YDR137W, strain rgp1, stronger effect = lower value 1.01 | [16] 1.01 | locus YDR159W, strain sac3, stronger effect = lower value 1.05 | locus YDR195W, strain ref2 1.01 | locus YDR297W, strain sur2, stronger effect = lower value 1.02 | locus YDR334W, strain swr1, stronger effect = lower value 1.01 | locus YDR335W, strain msn5, stronger effect = lower value 1.02 | [4] 1.01 | locus YDR392W, strain spt3, stronger effect = lower value 0.975 | locus YEL003W, strain gim4, stronger effect = lower value 1.01 | locus YEL037C, strain rad23, stronger effect = lower value 1.01 | locus YEL061C, strain CIN8 (second series), stronger effect = lower value 1.01 | [5] 0.999 | locus YER015W, strain faa2, stronger effect = lower value 1.01 | locus YER016W, strain bim1, stronger effect = lower value 1.02 | locus YER111C, strain swi4, stronger effect = lower value 1.02 | locus YER155C, strain BEM2 (second series), stronger effect = lower value 1.05 | locus YFR010W, strain ubp6, stronger effect = lower value 1.01 | locus YGL167C, strain pmr1, stronger effect = lower value 1.03 | locus YGL173C, strain kem1, stronger effect = lower value 1.01 | locus YGL227W, strain vid30, stronger effect = lower value 1.02 | locus YGL240W, strain doc1, stronger effect = lower value 1.02 | locus YGL253W, strain hxk2, stronger effect = lower value 1.02 | [17] 1.02 | locus YGR229C, strain SMI1, stronger effect = lower value 1.04 | locus YHR013C, strain ard1, stronger effect = lower value 1 | locus YHR027C, strain rpn1, stronger effect = lower value 1.02 | locus YHR142W, strain chs7, stronger effect = lower value 1.03 | locus YJL092W, strain hpr5, stronger effect = lower value 1.01 | locus YJL095W, strain BCK1 (second series), stronger effect = lower value 1.01 | locus YJL115W, strain asf1, stronger effect = lower value 1.02 | locus YJL129C, strain trk1, stronger effect = lower value 1.04 | locus YJL154C, strain vps35, stronger effect = lower value 1.01 | locus YJL164C, strain tpk1, stronger effect = lower value 1.01 | locus YJL166W, strain qcr8, stronger effect = lower value 1.02 | locus YJL187C, strain SWE1, stronger effect = lower value 1.01 | locus YKL160W, strain elf1, stronger effect = lower value 1.02 | locus YKR026C, strain gcn3, stronger effect = lower value 1.01 | locus YKR091W, strain srl3, stronger effect = lower value 1.01 | locus YLL001W, strain dnm1, stronger effect = lower value 1.02 | locus YLL026W, stronger effect = lower value 1.01 | locus YLL041C, strain sdh2, stronger effect = lower value 1.02 | locus YLR027C, strain aat2, stronger effect = lower value 1.01 | locus YLR221C, strain rsa3, stronger effect = lower value 1.01 | locus YLR258W, strain gsy2, stronger effect = lower value 1.01 | locus YLR262C, strain YPT6 (second series), stronger effect = lower value 1.02 | locus YLR320W, strain mms22, stronger effect = lower value 1.03 | locus YLR342W, strain FKS1, stronger effect = lower value 1.02 | locus YLR357W, strain rsc2, stronger effect = lower value 1.01 | locus YLR370C, strain arc18, stronger effect = lower value 1.02 | locus YLR384C, strain iki3, stronger effect = lower value 1.02 | locus YML120C, strain ndi1, stronger effect = lower value 1.01 | locus YMR058W, strain fet3, stronger effect = lower value 1.02 | locus YMR125W, strain sto1, stronger effect = lower value 1.01 | locus YMR129W, stronger effect = lower value 1.02 | locus YMR205C, strain PFK2, stronger effect = lower value 0.998 | locus YMR231W, strain pep5, stronger effect = lower value 1.01 | [6] 1.01 | [7] 1.03 | locus YNL071W, strain lat1, stronger effect = lower value 1.02 | [8] 1.03 | [9] 0.988 | [10] 0.992 | locus YNL209W, strain ssb2, stronger effect = lower value 1.01 | [11] 1.01 | locus YNL248C, strain rpa49, stronger effect = lower value 1.02 | locus YNL322C, strain KRE1 (second series), stronger effect = lower value 1.02 | [12] 1.01 | locus YNR049C, strain mso1, stronger effect = lower value 1.01 | locus YOR001W, strain rrp6, stronger effect = lower value 1.02 | locus YOR070C, strain gyp1, stronger effect = lower value 1.01 | locus YOR080W, strain dia2, stronger effect = lower value 1.03 | [13] 0.995 | locus YOR083W, strain WHI5, stronger effect = lower value 1.03 | locus YOR106W, strain vam3, stronger effect = lower value 1.04 | locus YOR265W, strain rbl2, stronger effect = lower value 1.01 | locus YOR270C, strain vph1, stronger effect = lower value 1.07 | locus YOR290C, strain snf2, stronger effect = lower value 0.96 | locus YPL051W, strain arl3, stronger effect = lower value 1.02 | locus YPL078C, strain atp4, stronger effect = lower value 1.02 | locus YPL106C, strain sse1, stronger effect = lower value 1.04 | locus YPL240C, strain hsp82, stronger effect = lower value 1.02
active: [2] 1.12 [resistant] | [14] 1.17 [resistant]

CSC(=N)N
inactive: [2] 0.992 | [3] 1.01 | [16] 1.01 | [4] 1.02 | [5] 0.984 | [17] 1.01 | [7] 1.01 | [8] 1.01 | [9] 1.01 | [10] 1 | [11] 1 | [13] 1.01 | [15] 1.01

COc1ccc(NC(=O)O/N=C(/N)c2ccc(Oc3c(Cl)cncc3Cl)cc2)cc1
inactive: locus YAR019C, strain CDC15, stronger effect = lower value 0.966 | locus YBL105C, strain PKC1, stronger effect = lower value 0.974 | locus YBR135W, strain CKS1, stronger effect = lower value 0.975 | locus YBR136W, strain MEC1, stronger effect = lower value 0.982 | locus YBR160W, strain CDC28, stronger effect = lower value 0.976 | locus YDL017W, strain CDC7, stronger effect = lower value 0.98 | locus YDL028C, strain MPS1, stronger effect = lower value 0.987 | locus YDL101C, strain DUN1, stronger effect = lower value 0.969 | locus YDL108W, strain KIN28, stronger effect = lower value 0.99 | locus YDL132W, strain cdc53, stronger effect = lower value 0.966 | locus YDL214C, strain PRR2, stronger effect = lower value 0.825 | locus YDR052C, strain DBF4, stronger effect = lower value 0.986 | locus YDR054C, strain cdc34, stronger effect = lower value 0.959 | locus YDR226W, strain ADK1, stronger effect = lower value 0.965 | locus YDR477W, strain SNF1, stronger effect = lower value 0.758 | locus YER133W, strain GLC7, stronger effect = lower value 0.751 | locus YFL009W, strain cdc4, stronger effect = lower value 0.963 | locus YFL029C, strain CAK1, stronger effect = lower value 0.971 | locus YFR003C, strain YPI1, stronger effect = lower value 0.972 | locus YFR028C, strain CDC14, stronger effect = lower value 0.963 | locus YGR040W, strain KSS1, stronger effect = lower value 0.751 | locus YGR052W, strain FMP48, stronger effect = lower value 0.694 | locus YGR092W, strain DBF2, stronger effect = lower value 0.706 | locus YHR079C, strain IRE1, stronger effect = lower value 0.618 | locus YHR082C, strain KSP1, stronger effect = lower value 0.805 | locus YHR205W, strain SCH9, stronger effect = lower value 0.743 | locus YIL147C, strain SLN1, stronger effect = lower value 0.963 | locus YJL095W, strain BCK1, stronger effect = lower value 0.578 | locus YJL128C, strain PBS2, stronger effect = lower value 0.971 | locus YJL157C, strain FAR1, stronger effect = lower value 0.805 | locus YJR016C, strain ILV3, stronger effect = lower value 0.975 | locus YJR066W, strain TOR1, stronger effect = lower value 0.69 | locus YKL048C, strain ELM1, stronger effect = lower value 0.95 | locus YKL067W, strain YNK1, stronger effect = lower value 0.866 | locus YKL101W, strain HSL1, stronger effect = lower value 0.881 | locus YKL193C, strain SDS22, stronger effect = lower value 0.97 | locus YKL203C, strain TOR2, stronger effect = lower value 0.806 | locus YLR133W, strain CKI1, stronger effect = lower value 0.825 | locus YLR403W, strain SFP1, stronger effect = lower value 0.756 | locus YML070W, strain DAK1, stronger effect = lower value 0.804 | locus YMR001C, strain CDC5, stronger effect = lower value 0.958 | locus YMR205C, strain PFK2 (second series), stronger effect = lower value 0.898 | locus YMR277W, strain FCP1, stronger effect = lower value 0.977 | locus YNL006W, strain LST8, stronger effect = lower value 0.981 | locus YNL020C, strain ARK1, stronger effect = lower value 0.856 | locus YNL161W, strain CBK1, stronger effect = lower value 0.962 | locus YNL183C, strain NPR1, stronger effect = lower value 0.593 | locus YNL207W, strain RIO2, stronger effect = lower value 0.957 | locus YNL222W, strain SSU72, stronger effect = lower value 0.965 | locus YNL307C, strain MCK1 (second series), stronger effect = lower value 0.745 | locus YOL078W, strain AVO1, stronger effect = lower value 0.973 | locus YOL136C, strain PFK27, stronger effect = lower value 0.793 | locus YOR061W, strain CKA2, stronger effect = lower value 0.87 | locus YOR119C, strain RIO1, stronger effect = lower value 0.781 | locus YOR231W, strain MKK1, stronger effect = lower value 0.661 | locus YOR329C, strain SCD5, stronger effect = lower value 0.971 | locus YPL031C, strain PHO85, stronger effect = lower value 0.726 | locus YPL153C, strain RAD53, stronger effect = lower value 0.728 | locus YPL204W, strain HRR25, stronger effect = lower value 0.676 | locus YPL209C, strain IPL1, stronger effect = lower value 0.963 | locus YPR025C, strain CCL1, stronger effect = lower value 0.965 | locus YPR106W, strain ISR1, stronger effect = lower value 0.98 | locus YPR111W, strain DBF20, stronger effect = lower value 1 | strain NNK1, stronger effect = lower value 1 | strain TSCII, stronger effect = lower value 0.975
active: locus YER123W, strain YCK3, stronger effect = lower value 0.575 | locus YFR019W, strain FAB1, stronger effect = lower value 0.527 | locus YHR030C, strain SLT2, stronger effect = lower value 0.71 | locus YJR066W, strain TOR1 (second series), stronger effect = lower value 0.572 | locus YLR113W, strain HOG1, stronger effect = lower value 0.604 | locus YPL256C, strain CLN2, stronger effect = lower value 0.676
